Screens as filed in PubChem.
A selection: hits, their analogues and other compounds. The true share with any hit is near 2.4%.
M1 ag: human M1 muscarinic receptor agonists, primary screen, Fluo-8 calcium fluorescence, CHO-K1 cells, HTS; Muscarinic acetylcholine receptor M1 (Homo sapiens), P11229; CHO-K1 hM1, agonist mode; 0% DMSO, 100% acetylcholine EC100; activation, % at 3 µM; 0.33% of 360,000 active;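 active = activation above the run's mean compound activation plus 3 SD, cut at about 16% in these data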;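 note: peak over basal fluorescence ratio within a 140 s kinetic read after compound addition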
Target sequence (P11229 whole entry, looked up): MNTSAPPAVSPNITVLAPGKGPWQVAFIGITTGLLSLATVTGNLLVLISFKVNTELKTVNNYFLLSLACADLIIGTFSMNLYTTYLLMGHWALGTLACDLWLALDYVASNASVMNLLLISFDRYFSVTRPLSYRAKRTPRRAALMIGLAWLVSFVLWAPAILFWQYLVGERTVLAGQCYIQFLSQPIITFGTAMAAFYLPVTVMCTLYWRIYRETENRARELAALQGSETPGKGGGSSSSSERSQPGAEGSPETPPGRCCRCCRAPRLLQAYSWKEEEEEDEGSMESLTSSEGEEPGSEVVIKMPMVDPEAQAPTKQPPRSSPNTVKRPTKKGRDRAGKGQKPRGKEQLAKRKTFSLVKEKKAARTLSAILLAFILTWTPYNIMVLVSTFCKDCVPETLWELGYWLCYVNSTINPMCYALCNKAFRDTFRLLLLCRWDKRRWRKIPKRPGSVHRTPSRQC
CHO-K1 Ca PAM: nonselective calcium activators in parental CHO-K1 cells, primary screen, counter-screen for M1 PAM project, cell-based, Fluo-8 calcium fluorescence, full deck, 1536-well; ATP EC20; 0% at ATP EC20, 100% at ATP max; activation, % at 3 µM; 0.02% of 360,000 active; AID 602247, 2012;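 active = activation above the run cutoff, the mean activation of all test compounds plus 3 SD, cut at about 40% in these data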;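 note: peak over basal fluorescence ratio in a 140 s read after ATP addition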
M1 antag: human M1 muscarinic receptor antagonists, primary screen, CHO-K1 cells, Fluo-8 calcium fluorescence, 1536-well. Muscarinic acetylcholine receptor M1 (Homo sapiens), P11229. CHO-K1 hM1, ACh EC80 antagonist. inhibition, % at 3 µM. 1.3% of 360,000 active. AID 588852, 2011;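 active = percent inhibition above its own plate's cutoff, namely the mean of that plate's compound wells plus 3 SD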;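 note: peak over basal fluorescence ratio during 140 s after agonist addition; 0% = ACh EC80 plus DMSO and 100% = DMSO alone without agonist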
CHO-K1 Ca antag: counter-screen for M1 antagonists: effect in parental CHO-K1 cells | inhibition, % at 3 µM | AID 602250 | ATP-induced calcium, Fluo-8 fluorescence | 0.6% of 360,000 active;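 active = inhibition above a per-plate cutoff, the plate's mean sample inhibition plus 3 SD, cut at about 24% in these data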;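 note: 0% = DMSO plus EC80 ATP and 100% = DMSO alone without ATP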
CHRM1 PAM: human M1 muscarinic receptor positive allosteric modulators, primary screen, CHO-K1 cells, Fluo-8 calcium fluorescence, 1536-well; Muscarinic acetylcholine receptor M1 (Homo sapiens), P11229; CHO-K1 hM1, ACh EC20; 0% = ACh EC20, 100% = maximal ACh; activation, % at 3 µM; 0.088% of 360,000 active; AID 588819, 2011; in the data active = activation above about 19%, passing the limit was not always enough
CHO-K1 Ca ag: counter-screen for M1 agonists: effect in parental CHO-K1 cells. activation, % at 3 µM. AID 602248, 2012. 0.48% of 360,000 active. Fluo-8 calcium fluorescence; scaled to maximal ATP response, vehicle zero; in the data active = activation above about 15%;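 note: untransfected CHO-K1 host cells lacking M1 receptor as counterscreen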
The depositor's hits bear a star.

Results for COc1ccc(C(=O)NCC(c2ccco2)N2CCc3ccccc32)c(OC)c1 (configuration not stated) ?
M1 ag: -6.2; CHO-K1 Ca PAM: 47.6*; M1 antag: -10.5; CHO-K1 Ca antag: -20.2; CHRM1 PAM: 2.3; CHO-K1 Ca ag: -0.5

What do the screens show for `Cc1nn(C(C)C)c(C)c1CN1CCCC(C(=O)c2cccc(OC(C)C)c2)C1` (configuration not stated)?
M1 ag: -10.2; CHO-K1 Ca PAM: -5.1; M1 antag: 36.8*; CHO-K1 Ca antag: 11.1; CHRM1 PAM: -28.6; CHO-K1 Ca ag: 1.1

Results for CCOC(=O)CSc1nnc(NC(=O)CN2CCN(C=O)CC2)s1 ?
M1 ag: -2.7; CHO-K1 Ca PAM: -4.9; M1 antag: -3.7; CHO-K1 Ca antag: -3.3; CHRM1 PAM: 0.7; CHO-K1 Ca ag: 0.1

Results for O=c1cc(-c2ccccc2)oc2cc(O)ccc12 ?
M1 ag: -1.7; CHO-K1 Ca PAM: 4.9; M1 antag: -6.3; CHO-K1 Ca antag: -3.0; CHRM1 PAM: 0.4; CHO-K1 Ca ag: 0.7

Results for O=C(O)c1ccc(NS(=O)(=O)c2ccc3c(c2)C(=O)c2ccccc2C3=O)cc1 ?
M1 ag: -3.3; CHO-K1 Ca PAM: -17.8; M1 antag: 0.3; CHO-K1 Ca antag: 24.6*; CHRM1 PAM: -2.6; CHO-K1 Ca ag: -0.8

Results for COc1ccccc1N1CCN(Cc2cn[nH]c2-c2ccc(F)cc2)CC1 ?
M1 ag: 44.5*; CHO-K1 Ca PAM: 26.5; M1 antag: -19.3; CHO-K1 Ca antag: -32.5; CHRM1 PAM: 15.7; CHO-K1 Ca ag: 18.8*

How did COc1cc(/C=C(/C#N)C(=O)Nc2cc(C(F)(F)F)ccc2Cl)ccc1OCC(=O)Nc1cccc(C(F)(F)F)c1 do in these assays?
M1 ag: -1.6; CHO-K1 Ca PAM: 12.6; M1 antag: 13.9; CHO-K1 Ca antag: -3.7; CHRM1 PAM: -8.1; CHO-K1 Ca ag: 0.2

Results for COc1ccc(NC(=S)NC(NC(=O)c2cccc(Cl)c2)C(Cl)(Cl)Cl)c([N+](=O)[O-])c1 (configuration not stated) ?
M1 ag: 7.8; CHO-K1 Ca PAM: -8.4; M1 antag: 26.4; CHO-K1 Ca antag: 14.6; CHRM1 PAM: -14.2; CHO-K1 Ca ag: 14.7

What do the screens show for `COc1cccc(C2c3[nH]c4ccccc4c3C[C@H]3C(=O)N(C)CC(=O)N23)c1` (some centres not stated)?
M1 ag: -7.9; CHO-K1 Ca PAM: -23.2; M1 antag: 23.9; CHO-K1 Ca antag: 6.8; CHRM1 PAM: -12.9; CHO-K1 Ca ag: 0.8

How did CCOC(=O)c1nonc1NC(C)=O do in these assays?
M1 ag: -3.0; CHO-K1 Ca PAM: -0.2; M1 antag: -6.4; CHO-K1 Ca antag: 4.1; CHRM1 PAM: 9.9; CHO-K1 Ca ag: 0.4

What do the screens show for `COc1cccc(Nc2nc(C(N)Cc3ccc(F)cc3)cs2)n1` (configuration not stated)?
M1 ag: 12.3; CHO-K1 Ca PAM: 21.0; M1 antag: -0.1; CHO-K1 Ca antag: -0.8; CHRM1 PAM: 7.2; CHO-K1 Ca ag: 15.2*

Results for COc1ccc(NC2=Nc3cccc4cccc2c34)cc1 ?
M1 ag: 19.1*; CHO-K1 Ca PAM: 6.6; M1 antag: 7.0; CHO-K1 Ca antag: -6.2; CHRM1 PAM: -11.7; CHO-K1 Ca ag: 3.8

What do the screens show for `COC(=O)c1cc(=O)nc(NN=C2c3ccccc3-c3ccccc32)s1`?
M1 ag: 5.7; CHO-K1 Ca PAM: 3.9; M1 antag: -4.7; CHO-K1 Ca antag: 3.9; CHRM1 PAM: 1.4; CHO-K1 Ca ag: 1.7

How did Cc1cc(N2CCN(c3ccccn3)CC2)n2c(nc3ccccc32)c1C#N do in these assays?
M1 ag: -0.2; CHO-K1 Ca PAM: 2.4; M1 antag: 1.0; CHO-K1 Ca antag: 29.3*; CHRM1 PAM: 0.3; CHO-K1 Ca ag: 0.5

What do the screens show for `Cc1cc(/C=C2/C(=O)N(C)C(=S)N2C)ccc1N1CCCC1`?
M1 ag: -2.4; CHO-K1 Ca PAM: -10.6; M1 antag: 12.1; CHO-K1 Ca antag: 8.1; CHRM1 PAM: -11.4; CHO-K1 Ca ag: 3.0

Results for CC(=O)Nc1cccc(-c2ccnc3c2CC(C(=O)NCC2CCOCC2)O3)c1 (configuration not stated) ?
M1 ag: -0.8; CHO-K1 Ca PAM: 11.3; M1 antag: -14.2; CHO-K1 Ca antag: -12.9; CHRM1 PAM: 8.2; CHO-K1 Ca ag: 0.3

What do the screens show for `O=C(c1[nH]ncc1-c1cccc(Br)c1)C1CO1` (configuration not stated)?
M1 ag: -3.0; CHO-K1 Ca PAM: -6.5; M1 antag: -15.8; CHO-K1 Ca antag: -7.6; CHRM1 PAM: 6.6; CHO-K1 Ca ag: 0.5

What do the screens show for `CC1CCN(CCc2nc3cc(NC(=O)C(C)C)ccc3n2C)CC1`?
M1 ag: -11.0; CHO-K1 Ca PAM: 0.1; M1 antag: 88.2*; CHO-K1 Ca antag: -13.0; CHRM1 PAM: -31.6; CHO-K1 Ca ag: 1.9

Results for CC(C)[N+](C)(CCOC(=O)C1c2ccccc2Oc2ccccc21)C(C)C ?
M1 ag: -6.5; CHO-K1 Ca PAM: 0.3; M1 antag: 97.4*; CHO-K1 Ca antag: 12.0; CHRM1 PAM: -24.5; CHO-K1 Ca ag: 0.4

What do the screens show for `CCOC(=O)c1ccc(NC(=O)C2CCCN(S(=O)(=O)c3ccc(F)cc3)C2)cc1` (configuration not stated)?
M1 ag: 1.5; CHO-K1 Ca PAM: -0.9; M1 antag: 47.7*; CHO-K1 Ca antag: 6.4; CHRM1 PAM: -17.1; CHO-K1 Ca ag: 10.1

What do the screens show for `COc1ccc(N2C(=O)[C@H]3CCC=C[C@H]3[C@@H]2c2ccccc2Br)cc1`?
M1 ag: -7.9; CHO-K1 Ca PAM: -11.6; M1 antag: 47.4*; CHO-K1 Ca antag: 2.9; CHRM1 PAM: -26.6; CHO-K1 Ca ag: -0.4

Results for CC(C)[C@H](NS(=O)(=O)c1ccc2c(c1)OCCO2)C(=O)OCC(=O)Nc1cc(Cl)ccc1Cl ?
M1 ag: 0.9; CHO-K1 Ca PAM: 12.7; M1 antag: 30.6*; CHO-K1 Ca antag: 6.2; CHRM1 PAM: -16.4; CHO-K1 Ca ag: 6.7

Results for Cn1c(=O)cc(OCCCC(=O)N2CCN(c3ccccc3)CC2)c2ccccc21 ?
M1 ag: -3.8; CHO-K1 Ca PAM: -7.0; M1 antag: 0.7; CHO-K1 Ca antag: 29.7*; CHRM1 PAM: 7.3; CHO-K1 Ca ag: 1.6

How did CCN(C)C1CN(Cc2cn(Cc3ccccc3)nn2)S(=O)(=O)C1 (configuration not stated) do in these assays?
CHO-K1 Ca PAM: 13.7; CHO-K1 Ca antag: -6.8; CHO-K1 Ca ag: 1.1
